This note sets out measurements from PubChem BioAssay (NCATS).

Test [1] concerns the target Aldehyde dehydrogenase, mitochondrial (Homo sapiens) (UniProt P05091). Put plainly: qHTS for Inhibitors of the Aldehyde Dehydrogenase Family (ALDH2) Primary screen (AID 2061308).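 Note: plate controls were vehicle for no effect and reference inhibitor for full effect; nearly all actives have a fitted effect of over 55% in size.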 On the technique in general: qHTS replaces the single test concentration by a dilution series.
For test [2], the target named is Retinaldehyde dehydrogenase 3 (Homo sapiens) (UniProt P47895). Put plainly: qHTS for Inhibitors of the Aldehyde Dehydrogenase Family (ALDH1A3) Primary screen (AID 2061315).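 Note: plate controls were DMSO vehicle for no effect and reference inhibitor for full effect.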

Inconclusive results are not listed. Activity calls are given as the source filed them. Calls come from the whole dose curve; as a rule, active = well fitted curve in the direction sought with a large enough effect; inconclusive = small, poorly fitted or top-dose-only effect, or another doubt; inactive = no such curve, though single readings can be large; an effect the other way counts as inactive or inconclusive.

For the compound `Cc1cccc(-n2cnc3cc(C(=O)N4CCC(C(F)(F)F)CC4)ccc32)c1`, the Potency entry in test [1] and in test [2] was “inactive” each time.
For `O=C([C@@H](Cc1ccc(O[S+](=O)([O-])c2ccccn2)cc1)N[S+](=O)([O-])c1cccc2cccnc12)N1CCN(c2ccccc2)CC1`, the Potency entry in test [1] and in test [2] was “inactive” throughout.
As to `CC/C(=C(\c1ccc(O)cc1)c1ccc(OCCNC)cc1)c1ccccc1`, the Potency result in test [1] and in test [2] was “inactive” throughout.
Turning to `Cc1cc2c(s1)c1cnn(Cc3cc(F)cc(F)c3)c(=O)c1n2C`, the Potency entry in test [1] and in test [2] was “inactive” in each case.
As for `CN(CCc1cccs1)c1ncnc2ccc(-c3ccc4c(c3)OCO4)cc12`, the Potency entry in test [1] and in test [2] was “inactive” in each case.
Turning to `O=C(c1ccc[nH]1)c1cc(Cl)ccc1NC(=O)[C@@H]1CCCN1`, the Potency result in test [1] and in test [2] was “inactive” each time.
For the compound `Cc1cc2c(s1)c1cnn(Cc3c(F)cccc3C(F)(F)F)c(=O)c1n2C`, the Potency result in test [1] and in test [2] was “inactive” throughout.
On to `O=C(Nc1ccc2ccccc2c1)Nc1nnc(C2CCCCC2)s1`, for which the Potency result in test [1] and in test [2] was “inactive” throughout.
Turning to `COc1cc2nc(N3CCN(C)CC3)nc(NCCN(C)C)c2cc1OC`, the Potency entry in test [1] and in test [2] was “inactive” each time.
Consider `Cc1nc(NCc2ccccc2)c2nc(-c3ccccc3)n(C(C)CN(C)C)c2n1` (centres undefined), for which the Potency entry in test [1] and in test [2] was “inactive” each time.
`Cc1ccc(NS(=O)(=O)c2ccc3c(c2)CCC(=O)N3)cc1F`: the Potency entry in test [1] and in test [2] was “inactive” in each case.
As for `COc1ccc(NS(=O)(=O)c2ccc(C)cc2)c(C(=O)Nc2nc(-c3ccccc3)cs2)c1`, the Potency result in test [1] and in test [2] was “inactive” throughout.
As to `COc1ccc2ncnc(NCC3CCCO3)c2c1-c1ccc2c(c1)OCO2` (centres undefined), the Potency entry in test [1] and in test [2] was “inactive” in each case.
`FC(F)(F)c1cc(-c2ccc(CNc3nc(-c4ccccc4C(F)(F)F)nc4ccccc34)cc2)cc(C(F)(F)F)c1`: the Potency result in test [1] and in test [2] was “inactive” in each case.
Turning to `O=C(Nc1nc(-c2ccccc2)cs1)c1ccccc1-n1cnnn1`, the Potency entry in test [1] and in test [2] was “inactive” in each case.
For `c1cncc(CNc2ncnc3ccc(-c4cccnc4)cc23)c1`, the Potency entry in test [1] and in test [2] was “inactive” throughout.
On to `O=C(Nc1ccc2ccccc2c1)Nc1nnc(-c2ccc(Cl)cc2)s1`, for which the Potency result in test [1] and in test [2] was “inactive” throughout.
As to `O=C(Nc1ccccn1)c1sc2ccc([N+](=O)[O-])cc2c1Cl`, the Potency result in test [1] and in test [2] was “inactive” in each case.
`Cc1cc(-c2nc(Nc3ccc(F)c(F)c3)c3ccccc3n2)ccn1`: the Potency entry in test [1] and in test [2] was “inactive” in each case.
As to `O=C(NCCc1nc2ccccc2n1CCOc1ccccc1[N+](=O)[O-])C1CCCCC1`, the Potency result in test [1] and in test [2] was “inactive” in each case.
On to `FC(F)(F)c1cccc(-c2nc(NCc3ccc(-c4cccnc4)cc3)c3ccccc3n2)c1`, for which the Potency result in test [1] and in test [2] was “inactive” throughout.
For the compound `COC1CC(O[C@H]2CC[C@]3(C)C4CC[C@@]5(C)C(=O)[C@]4(CC[C@@H]3C2)CC[C@@H]5C2=CC(=O)OC2)OC(C)C1OC1OC(COC2OC(CO)C(O)C(O)C2O)C(O)C(O)C1O` (some centres undefined), the Potency result in test [1] and in test [2] was “inactive” in each case.
Regarding `CC(=O)O[C@H]1CC(C)(C)CC2[C@]13CO[C@@]21CCC2[C@@]4(C)CC[C@H](O[C@@H]5OC[C@H](O[C@@H]6O[C@H](CO)[C@@H](O)[C@H](O)[C@H]6O[C@@H]6OC[C@@H](O[C@@H]7O[C@H](CO)[C@@H](O)[C@H](O)[C@H]7O)[C@H](O)[C@H]6O)[C@H](O)[C@H]5O[C@@H]5O[C@H](CO)[C@@H](O)[C@H](O)[C@H]5O)[C@@](C)(CO)C4CC[C@@]2(C)[C@]1(C)C[C@H]3O` (some centres undefined), the results for the activity change, negative = inhibition in test [1] and in test [2] were 0.34% [at 11.2 µM] (inactive) and 11.1% [at 11.2 µM] (inactive), respectively.
With `CCCCN(C)C(=O)Cn1nc(-c2cccc(C)c2)ccc1=O`, the Potency result in test [1] and in test [2] was “inactive” throughout.
As for `CCOC(=O)c1cccc(NC(=O)Nc2nnc(-c3ccncc3)s2)c1`, the Potency result in test [1] and in test [2] was “inactive” throughout.
Turning to `CC(=O)N[C@H](C(=O)N[C@@H](C)C(=O)N[C@H](C#N)CC(=O)O)C(C)C`, the Potency result in test [1] and in test [2] was “inactive” each time.
Consider `O=C(CSc1nc(-c2ccc(F)cc2)nc2c1Cc1ccccc1O2)Nc1ccc(F)cc1`, for which the Potency entry in test [1] and in test [2] was “inactive” throughout.
Turning to `CC[C@H](C)[C@H](NC(=O)[C@H]([C@@H](C)CC)N(C)C(C)=O)C(=O)N[C@H](C(=O)N[C@@H](CC(C)C)C(=O)[C@@]1(C)CO1)[C@@H](C)O`, the Potency entry in test [1] and in test [2] was “inactive” throughout.
Turning to `N#Cc1nc(Nc2cc(F)cc(F)c2)nc(Nc2cc(F)cc(F)c2)n1`, the Potency result in test [1] and in test [2] was “inactive” each time.
Take `Cc1ccc(C(=O)[C@H]2CC[C@@H](C(=O)Nc3ccc(S(=O)(=O)Nc4nccs4)cc3)C2)cc1C`: the Potency result in test [1] and in test [2] was “inactive” throughout.
Turning to `C=CCNc1oc(-c2cccc(Cl)c2)nc1C#N`, the Potency entry in test [1] and in test [2] was “inactive” throughout.
As to `CC1=C(C(=O)Nc2ccc(Cl)cc2)C(c2ccccc2Br)N=C(Nc2nc3ccccc3o2)N1` (centres undefined), the Potency entry in test [1] and in test [2] was “inactive” each time.
